# Assay results as given in the supplement of paper PMC8728848.
# About 410 targets per protein were measured; listed, in parts, are those with the strongest signals and a random draw of the rest.
# B1: LF82 (Escherichia coli) (protein)
# chain: ADWGPCRTASGDPFIFVTSFTKNIQNPTDNVTGQTYPDFYQWALGDKYSGVCECPSPNPTEARPTLYKTESTLAAGHNSTYFKITNNLEVSTRVYIANVGNVQVPFINKSNSQPGRECDQPTFGWTTGSKGQLSLYIAKPFVGEQNIPQTIIVSVFGTKKENVYSSVPISQVLLSGKVTVTQGCELAAGTSLDIDFGEYQAHDFKGRTGQPPQNVQKIQKELTFNCTNISDGVHIYLSLEGTPNAAYPSAISLGNADVGAVIEDGKGNILKPNDSNSLLEMNPGSLYEYVKRKVTTTITAYPVSTTGKLPAAGDYSGVATMHVELDGGGGGGGGGGATTDLGAKGTLKFSLKISQGHHHHHH
# Experiments:
# Assay in all cases: glycan array binding signal (z-score within array); higher = stronger binding
# Settings in all cases: glycan notation: IUPAC condensed, linker removed
# [1] = target: Fuc(a1-2)Gal(b1-3)GalNAc(b1-4)[Neu5Ac(a2-3)]Gal(b1-4)Glc
# Method in brief: (§1)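 Glycan array binding is given as a within-array Z-score, which can be read as non-binding when negative. The arrays, 3228 of them, came from the Consortium for Functional Glycomics database and were retained only where the protein sequence was available. Z-scores were averaged across arrays of the same protein sequence at different concentrations or buffers and across linkers.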
# [2] = target: Fuc(a1-2)Gal(b1-3)GlcNAc6S
# Method in brief: as §1
# [3] = target: Fuc(a1-2)[Gal(a1-3)]Gal(b1-3)GlcNAc
# Method in brief: as §1
# [4] = target: Fuc(a1-2)[Gal(a1-3)]Gal(b1-3)GlcNAc(b1-2)Man(a1-3)[Fuc(a1-2)[Gal(a1-3)]Gal(b1-3)GlcNAc(b1-2)Man(a1-6)]Man(b1-4)GlcNAc(b1-4)[Fuc(a1-6)]GlcNAc
# Method in brief: as §1
# [5] = target: Fuc(a1-2)[GalNAc(a1-3)]Gal(b1-3)GlcNAc(b1-6)GalNAc
# Method in brief: as §1
# [6] = target: Fuc(a1-2)[GalNAc(a1-3)]Gal(b1-4)Glc
# Method in brief: as §1
# [7] = target: Fuc(a1-3)[Gal(b1-4)]GlcNAc(b1-6)[Gal(b1-3)GlcNAc(b1-3)]Gal(b1-4)Glc
# Method in brief: as §1
# [8] = target: Fuc(a1-3)[Gal3S(b1-4)]Glc
# Method in brief: as §1
# Fuc(a1-4)GlcNAc = target: Fuc(a1-4)GlcNAc
# Method in brief: as §1
# Gal(a1-3)Gal(b1-3)GlcNAc = target: Gal(a1-3)Gal(b1-3)GlcNAc
# Method in brief: as §1
# [9] = target: Gal(a1-3)Gal(b1-3)[Fuc(a1-4)]GlcNAc(b1-2)Man(a1-3)[Gal(a1-3)Gal(b1-3)[Fuc(a1-4)]GlcNAc(b1-2)Man(a1-6)]Man(b1-4)GlcNAc(b1-4)GlcNAc
# Method in brief: as §1
# [10] = target: Gal(a1-3)Gal(b1-4)[Fuc(a1-3)]GlcNAc
# Method in brief: as §1
# [11] = target: Gal(a1-3)Gal(b1-4)[Fuc(a1-3)]GlcNAc(b1-2)Man(a1-3)[Gal(a1-3)Gal(b1-4)[Fuc(a1-3)]GlcNAc(b1-2)Man(a1-6)]Man(b1-4)GlcNAc(b1-4)GlcNAc
# Method in brief: as §1
# [12] = target: Gal(b1-3)[Fuc(a1-4)]GlcNAc(b1-2)Man(a1-3)[Gal(b1-3)[Fuc(a1-4)]GlcNAc(b1-2)Man(a1-6)]Man(b1-4)GlcNAc(b1-4)[Fuc(a1-6)]GlcNAc
# Method in brief: as §1
# [13] = target: Gal(b1-4)GlcNAc(b1-2)Man(a1-6)Man(b1-4)GlcNAc(b1-4)GlcNAc
# Method in brief: as §1
# [14] = target: Gal(b1-4)GlcNAc(b1-3)Gal(b1-4)GlcNAc
# Method in brief: as §1
# [15] = target: Gal(b1-4)GlcNAc(b1-3)Gal(b1-4)GlcNAc(b1-2)[Gal(b1-4)GlcNAc(b1-3)Gal(b1-4)GlcNAc(b1-6)]Man(a1-6)[Gal(b1-4)GlcNAc(b1-3)Gal(b1-4)GlcNAc(b1-2)Man(a1-3)]Man(b1-4)GlcNAc(b1-4)[Fuc(a1-6)]GlcNAc
# Method in brief: as §1
# [16] = target: Gal(b1-4)GlcNAc(b1-3)Gal(b1-4)GlcNAc(b1-3)Gal(b1-4)GlcNAc(b1-3)Gal(b1-4)GlcNAc(b1-3)Gal(b1-4)GlcNAc(b1-2)[Gal(b1-4)GlcNAc(b1-3)Gal(b1-4)GlcNAc(b1-3)Gal(b1-4)GlcNAc(b1-3)Gal(b1-4)GlcNAc(b1-3)Gal(b1-4)GlcNAc(b1-6)]Man(a1-6)[Gal(b1-4)GlcNAc(b1-3)Gal(b1-4)GlcNAc(b1-3)Gal(b1-4)GlcNAc(b1-3)Gal(b1-4)GlcNAc(b1-3)Gal(b1-4)GlcNAc(b1-2)Man(a1-3)]Man(b1-4)GlcNAc(b1-4)[Fuc(a1-6)]GlcNAc
# Method in brief: as §1
# [17] = target: Gal(b1-4)GlcNAc(b1-6)Gal(b1-4)GlcNAc
# Method in brief: as §1
# [18] = target: Gal3S(b1-4)[Fuc(a1-3)]Glc6S
# Method in brief: as §1
# GalNAc(a1-3)Gal = target: GalNAc(a1-3)Gal
# Method in brief: as §1
# [19] = target: GalNAc(a1-3)GalNAc(b1-3)Gal(a1-4)Gal(b1-4)GlcNAc
# Method in brief: as §1
# [20] = target: GalNAc(b1-4)GlcNAc(b1-2)Man
# Method in brief: as §1
# [21] = target: GalNAc(b1-4)GlcNAc(b1-2)Man(a1-3)[GalNAc(b1-4)GlcNAc(b1-2)Man(a1-6)]Man(b1-4)GlcNAc(b1-4)GlcNAc
# Method in brief: as §1
# [22] = target: Glc(a1-4)Glc(a1-4)Glc(a1-4)Glc
# Method in brief: as §1
# [23] = target: GlcNAc(a1-4)Gal(b1-4)GlcNAc
# Method in brief: as §1
# [24] = target: GlcNAc(a1-4)Gal(b1-4)GlcNAc(b1-3)Gal(b1-4)[Fuc(a1-3)]GlcNAc(b1-3)Gal(b1-4)[Fuc(a1-3)]GlcNAc
# Method in brief: as §1
# [25] = target: GlcNAc(b1-2)Man(a1-3)[GlcNAc(b1-2)Man(a1-6)]Man(b1-4)GlcNAc(b1-4)GlcNAc
# Method in brief: as §1
binder,measurement,setting,value
B1,glycan array binding signal (z-score),[1],3.03
same,glycan array binding signal (z-score),[2],2.87
same,glycan array binding signal (z-score),[3],-0.338
same,glycan array binding signal (z-score),[4],3.84
same,glycan array binding signal (z-score),[5],1.19
same,glycan array binding signal (z-score),[6],-0.933
same,glycan array binding signal (z-score),[7],-1.03
same,glycan array binding signal (z-score),[8],0.085
same,glycan array binding signal (z-score),Fuc(a1-4)GlcNAc,-0.348
same,glycan array binding signal (z-score),Gal(a1-3)Gal(b1-3)GlcNAc,-0.354
same,glycan array binding signal (z-score),[9],0.456
same,glycan array binding signal (z-score),[10],-1.48
same,glycan array binding signal (z-score),[11],1.79
same,glycan array binding signal (z-score),[12],0.378
same,glycan array binding signal (z-score),[13],4.95
same,glycan array binding signal (z-score),[14],-1.12
same,glycan array binding signal (z-score),[15],2.68
same,glycan array binding signal (z-score),[16],3.2
same,glycan array binding signal (z-score),[17],-0.202
same,glycan array binding signal (z-score),[18],-0.55
same,glycan array binding signal (z-score),GalNAc(a1-3)Gal,-0.316
same,glycan array binding signal (z-score),[19],-0.744
same,glycan array binding signal (z-score),[20],0.518
same,glycan array binding signal (z-score),[21],-0.272
same,glycan array binding signal (z-score),[22],1.21
same,glycan array binding signal (z-score),[23],2.49
same,glycan array binding signal (z-score),[24],3.63
same,glycan array binding signal (z-score),[25],-0.657
